This is part of a sample that, as a whole, favours compounds with a hit. Of some 83,000 tested, about 20% had one in any assay.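 Cells were grown in 96-well plates and exposed to the test compound at a single concentration for 48 hours; results are reported as percent growth, with values below 10 considered active.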 Unmarked numbers belong to inactive results. Activity calls are given as the source filed them.
test system: HL-60(TB) leukemia; experiment: NCI-60 one-dose screen, 48 h (100 = growth as untreated, 0 = no growth, -100 = all killed); details: 10 µM unless noted

SMILES	growth
CC(C)[C@H]1CC[C@H]2[C@@H](CC[C@H]3[C@](C)(CN)CCC[C@]23C)C1	71.8%
COc1ccc(/C=C/C(=O)c2ccc(O)c(CN3CCN(c4cc5c(cc4F)c(=O)c(C(=O)O)cn5C4CC4)CC3)c2)cc1	0.375% (active)
Oc1ccc(O)cc1	48.4%
Oc1c(C(Nc2ccccn2)c2cccc(Oc3ccccc3)c2)ccc2cccnc12 (stereo not given)	-51.9% (active)
Oc1cccc(-c2nc(-c3n[nH]c(=S)n3-c3ccccc3)cc3c2[nH]c2ccccc23)c1	4.29% (active)
CS(=O)(=O)Nc1cncc(-c2ccc3ncnc(Nc4ccc(F)c(Cl)c4)c3c2)c1	6.11% (active)
Cn1cc(-c2csc(-c3c[nH]c4ccccc34)n2)c2cnccc21	-30.2% (active)
Oc1[nH]c2ccccc2c1/C=c1/ccc2c(c1)N=C(c1ccc(C(F)(F)F)cc1)N=2	74.3%
Cn1cc(-c2csc(-c3ccccc3)n2)c2cccnc21	3.19% [100 µM] (active)
Cn1ccnc1C(=O)/C=C/c1ccc(C(=O)Nc2ccc(S(F)(F)(F)(F)F)cc2)cc1	-30.1% (active)
C#Cc1cccc(Nc2ncnc3ccc(NC(=O)c4ccccc4)cc23)c1	71.9%
COc1cc(/C=C/C(=O)c2cccc(-n3cc(-c4ccccc4)[nH]c3=O)c2)cc(OC)c1OC	-5.55% (active)
Cc1cc2c(c(C)c1Cl)C(=O)/C(=C/c1cccc([N+](=O)[O-])c1)O2	98.8%
O=C(O)Cc1ccc2c(c1)Cc1cccnc1O2	103%
CC(=O)O.CC(=O)O.O.[Fe]	114%
COc1ccc2c(c1)CC/C(=C\c1ccc(OCC(=O)Nc3nc4ccccc4s3)cc1)C2=O	87.6%
O=C(NC(=S)N1CC=CCC1)c1ccccc1	125%
C=C(C)[C@@H]1CC[C@]2(C(=O)O)CC[C@]3(C)[C@H](CC[C@@H]4[C@@]5(C)C[C@@H](CC#Cc6ccccc6C)C(=O)C(C)(C)[C@@H]5CC[C@]43C)[C@@H]12	-14.7% (active)
CCCCCCCCCCC(C)Br (stereo not given)	93.1%
COc1cc2nc(-c3ccc(-c4nn[nH]n4)cc3)[nH]c(=O)c2cc1OC	93.8%

SMILES	growth
CCC/C=C(/C(C)=O)C(=O)OCC	93.2%
Oc1ccc(-c2nc3ccc4[nH]ncc4c3c3c2CCCC3)c(F)c1	0.236% (active)
Cc1cc2nc(-c3c(-c4ccc(F)cc4)nc4sccn34)[nH]c2cc1C	87.3%
C=CC(=O)Nc1cccc(Nc2nc(Nc3ccc(OCCOC(F)F)cc3)ncc2F)c1	19.8%
O=C(N/N=C/c1cccc([N+](=O)[O-])c1)c1ccc(Br)o1	103%
COc1cccc(NC(=O)Nc2ccc(Oc3ncnc4[nH]c(C)c(C)c34)cc2)c1	88.4%
COc1ccc2c(c1)C(=O)/C(=C/c1ccc(OCC(=O)Nc3nccs3)cc1)O2	-84.2% (active)
c1ccc(CNc2ncnc3scc(-c4cccs4)c23)nc1	58.2%
Nc1cccc2c1C(=O)c1cccc(NC(=O)c3ccccc3)c1C2=O	1.36% (active)
O=c1ccc(-c2nc(N3CCOCC3)c3ccccc3n2)c[nH]1	95.8%
C=C(C)[C@@H]1CC[C@]2(C)[C@H](CC=C3[C@@H]4CC(C)(C)CC[C@]4(C(=O)OC)CC[C@]32C)[C@@]1(C)CC/C(N)=N/O	2.39% (active)
COc1cc(Nc2ccnc(N3CCN(c4ccnc5cc(Cl)ccc45)CC3)n2)cc(OC)c1	-23.7% (active)
CCOC(=O)/C=C1\S/C(=N\Nc2cc(=O)[nH]c3ccc(Br)cc23)N(c2ccccc2)C1=O	-12.1% (active)
NC(=O)c1c(NC(=O)c2cccs2)sc2c1CCC(=O)C2	2.73% (active)
O=C1CNc2cc(Cl)ccc2N1	99.7%
COc1ccc(C(=O)c2cc3c(N)c(C(=O)Nc4cccc(Br)c4C)sc3nc2C)cc1	-58.7% (active)
CCCCN(CCCC)CCCn1c(-c2ccccc2)ccc1-c1ccccc1	61.6%
COc1ccc2cc(C(C)C(=O)Nc3ccc(-c4n[nH]c(=S)n4C4CCCCC4)cc3)ccc2c1 (stereo not given)	73.6%
CC(=O)/C(N=Nc1ccc(S(=O)(=O)c2ccc(N=N/C(C(C)=O)=C(/C)O)cc2)cc1)=C(\C)O	88.5%
C=C(C)[C@@H]1CC[C@]2(COC(=O)c3ccccc3C(=O)O)CC[C@]3(C)[C@H](CC[C@@H]4[C@@]5(C)CCCNC(C)(C)[C@@H]5CC[C@]43C)[C@@H]12	6.45% (active)
